Cav3 T inh: blocks human Cav3.2 T-type calcium channel; B-score at 10 µM; O95180; AID 449739; Cav3.2-expressing cells, Fluo-4 calcium fluorescence FDSS; active compounds read low; hit rate 4% among 100,000;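 active = single-dose well whose peak fluorescence ratio is a statistical outlier from its plate by either plate-standardised score or position-corrected B-score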
CYP2C9 inh: blocks human cytochrome P450 2C9; P11712; CYP2C9 Supersomes, luciferin-H conversion, luminescence; inhibition, % at 5 µM; hit rate 20% among 96,000;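 active = blocking of liver enzyme CYP2C9 beyond about 50% at 5 µM, limit read from the data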
CYP2C19 activ: increases human CYP2C19 enzyme activity. P33261. activation factor at 5 µM. 96,000 tested, under 10 active. AID 1025. recombinant CYP2C19, luciferin-H EGE luminescence; active compounds read high; 0 = fully inhibited enzyme, 1 = untreated enzyme;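 active = activation factor of at least 2 at 5 µM in the primary screen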
Target sequence (P33261 whole entry, looked up): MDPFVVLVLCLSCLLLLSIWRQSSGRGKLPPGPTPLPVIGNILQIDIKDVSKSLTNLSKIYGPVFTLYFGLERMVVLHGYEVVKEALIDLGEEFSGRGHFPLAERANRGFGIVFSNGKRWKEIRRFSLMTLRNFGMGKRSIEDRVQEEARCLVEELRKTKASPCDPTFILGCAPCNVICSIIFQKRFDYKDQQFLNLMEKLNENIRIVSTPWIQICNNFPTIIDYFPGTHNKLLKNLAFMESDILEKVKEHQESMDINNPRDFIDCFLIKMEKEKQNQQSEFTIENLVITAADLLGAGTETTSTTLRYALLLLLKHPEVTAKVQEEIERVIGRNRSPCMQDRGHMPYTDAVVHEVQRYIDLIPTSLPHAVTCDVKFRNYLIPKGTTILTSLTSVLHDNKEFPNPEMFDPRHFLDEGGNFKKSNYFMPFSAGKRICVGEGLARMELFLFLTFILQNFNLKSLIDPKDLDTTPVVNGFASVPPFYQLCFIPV
CYP2C19 inhib: human CYP2C19 inhibition | P33261 | CYP2C19 Supersomes, luciferin-H EGE luminescence, 30 min | inhibition, % at 5 µM | hit rate 21% among 96,000;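 active = CYP2C19 inhibition above a set limit at 5 µM in the primary screen, cut at about 50% in these data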
CYP2C9 activ: CYP2C9 (human) activation; P11712; recombinant CYP2C9, luciferin-H conversion, luminescence; active compounds read high; factor 1 = untreated enzyme, 0 = blocked; activation factor at 5 µM; hit rate 1.4% among 96,000;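 active = activation factor of 2 or more for CYP2C9 at a 5 µM dose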
A number is an active result; 0 = inactive; - = not tested or not shown. In the library only some 27% were active in any assay of this set; here they are far more common.

SMILES	Cav3 T inh	CYP2C9 inh	CYP2C19 activ	CYP2C19 inhib	CYP2C9 activ
CCOc1ccc(S(=O)(=O)NCCOC)cc1C	0	0	0	89.4	3
O=S(=O)(c1ccccc1)N1CCN(c2nc3ccccc3s2)CC1	0	0	0	0	0
CSCC[C@H](NC(=O)OC(C)(C)C)C(=O)N/N=C/c1c(C)[nH]c(=O)[nH]c1=O	-	0	0	0	0
CCCc1[nH]nc2c1C(c1cc(OC)cc(OC)c1)C(C#N)=C(N)O2 (stereo unspecified)	0	0	0	0	0
COc1cc(CNc2ccccc2SC)ccc1O	0	0	0	86.8	0
CC(=O)Cn1cnc2sc(-c3ccccc3)cc2c1=O	0	0	0	0	0
CCOC(=O)N1CCN(C(=O)c2c(O)c3cccc4c3n(c2=O)CC4)CC1	0	0	0	0	0
COc1ccc(C2(O)CC3CCC(C2)N3c2cc(C)nc(-c3ccccc3)n2)cc1 (stereo unspecified)	0	93	0	53	0
O=C(CCCN1C(=O)c2cccc3cccc(c23)C1=O)N1CCc2ccccc2C1	0	0	0	52.5	4
O=C(c1ccccc1)c1nc[nH]c1C(=O)Nc1ccccc1	0	0	0	0	0
CCOC(=O)N1CCN(C(=O)CN(C2CCCCC2)S(=O)(=O)c2ccc(C)cc2)CC1	0	0	0	0	0
Cc1[nH]c2c(C)cccc2c(=O)c1Br	0	0	0	0	0
CCOc1ccc(NC(=O)CSc2nnc(Cc3cccn3C)n2-c2ccc(OC)cc2)cc1	0	0	0	0	0
Cc1cc(C)c(C)c(S(=O)(=O)NCc2ccco2)c1C	0	0	0	0	0
COc1ccc(S(=O)(=O)N(C)CC(=O)NCCC2=CCCCC2)cc1C	0	0	0	88.5	0
COc1ccccc1C1C(C(=O)c2sc(C)nc2C)=C(O)C(=O)N1CCN1CCOCC1 (stereo unspecified)	0	0	0	0	0
Cc1ccc(CC(CC(=O)O)C(=O)NC2CCCCC2)cc1 (stereo unspecified)	0	0	0	0	0
O=C(Nc1ccccc1Cl)C1CCCN(S(=O)(=O)c2ccc(F)cc2)C1 (stereo unspecified)	0	0	0	71.3	0
O=C(NCC1CC1)C1(C(F)(F)F)C/C(=C\Cc2ccccc2)CCCO1 (stereo unspecified)	0	-	-	-	-
O=C(Nc1cccnc1)C1(c2ccccc2)CCCC1	0	0	0	52	0
CCOc1ccc(S(=O)(=O)Nc2ccc3c(c2)OCO3)c2cccnc12	0	0	0	82	0
CCOC(=O)C1C(=O)C=C(C)C(C(=O)OCC)C1c1ccc(OC)cc1 (stereo unspecified)	0	0	0	73	0
Cc1cc(NCc2ccccc2)nc(N2CCOCC2)n1	0	0	0	0	0
COc1ccc(C(NC(C)=O)c2ccc3cccnc3c2O)c(OC)c1 (stereo unspecified)	0	0	0	58	0
CCCNC(=O)COc1ccc(S(=O)(=O)Nc2ccc(C)cc2)cc1	0	52	0	69	0
SMILES	Cav3 T inh	CYP2C9 inh	CYP2C19 activ	CYP2C19 inhib	CYP2C9 activ
CNC(=O)C1CC(=O)N(Cc2ccc3c(c2)OCO3)C(=Nc2ccc(OC)cc2)S1 (stereo unspecified)	0	0	0	56	0
CC1CCC(C(C)C)C(OC(=O)CSc2nnc(N)s2)C1 (stereo unspecified)	-4.8	0	0	66	0
CCOC(=O)c1c(C)c(C(=O)NCc2cccnc2)c(C)n1CC	0	59.9	0	69.7	0
O=C(CCC(=O)NC1CCCCCC1)Nc1nnc(C(F)(F)F)s1	0	66	0	0	0
Cc1ccc2nc3sc(C(=O)N4CCOCC4)c(N)c3cc2c1	0	0	0	0	0
C#CCOC(=O)CCC(=O)Nc1cc(OC)nc(OC)n1	0	0	0	0	0
Cc1ccc(C)c(S(=O)(=O)N2C(=S)NC(=O)C2CC(C)C)c1 (stereo unspecified)	0	80	0	0	0
Cc1ccc(-c2cc(-c3ccc(F)cc3)nc(N)c2C#N)o1	0	52.2	0	0	0
O=C(Nc1c(C(=O)N2CCOCC2)cnn1-c1ccccc1Cl)c1ccco1	0	0	0	0	0
Cc1nn(C(C)C(=O)NNC(=S)Nc2ccc(Cl)cc2)c(C)c1[N+](=O)[O-] (stereo unspecified)	0	64	0	0	0
CCOC(=O)Nc1ccc(=O)n(Cc2c(Cl)cccc2Cl)c1	0	53	0	0	0
COc1ccc(CCNS(=O)(=O)c2ccc3c(c2)OCCO3)cc1OC	0	0	0	84.5	0
CSc1ccccc1NC(=O)CCn1c(=O)sc2ccccc21	0	0	0	52	0
Clc1ccc(N=c2ssnc2Cl)cc1	0	-	-	-	-
COc1ccc(-c2cc(C(F)F)n3ncc(C(=O)NCC4CCCO4)c3n2)cc1 (stereo unspecified)	0	0	0	0	0
COc1cccc(CSc2nnc(CSc3nc4nc(C)cc(C)n4n3)s2)c1	0	0	0	98	0
O=C(NCCOCCOCCNC(=O)c1cccnc1)c1cccnc1	0	0	0	0	0
CCn1c(=O)cc(O)c2c(=O)n(C)c(=O)n(C)c21	0	0	0	0	0
CC(=O)OC1c2ccccc2C(=O)N1Cc1ccccc1 (stereo unspecified)	0	0	0	51	0
O=C(N/N=C/c1ccc([N+](=O)[O-])o1)c1cc(-c2ccncc2)nc2ccccc12	0	90	0	53	0
N#CCCNC(=O)CCN1CCCCC1	0	0	0	0	0
COC1(OC)N=C(N)C2(C#N)C(c3cccc(Oc4ccccc4)c3)C12C#N (stereo unspecified)	-4.97	55.6	0	59.3	0
N#Cc1c(NC(=O)CSc2n[nH]c(Cc3ccccc3)n2)oc(-c2ccccc2)c1-c1ccccc1	-6.4	99	0	91	0
COc1cc(-c2nc(-c3ccc4c(c3)-c3ccccc3S4(=O)=O)c(-c3ccccc3)[nH]2)cc(OC)c1O	0	78	0	79	0
O=C(Nc1ccnc(-c2cccnc2)n1)c1ccccc1Cl	0	0	0	0	0
SMILES	Cav3 T inh	CYP2C9 inh	CYP2C19 activ	CYP2C19 inhib	CYP2C9 activ
Cc1cc(NC(=O)CSc2nc3c(c(=O)n2-c2ccc(Cl)cc2)SCC3)no1	0	-	-	-	-
CC(=O)N1CCN(S(=O)(=O)c2ccc(S(=O)(=O)NC3CC3)cc2)CC1	-	0	0	0	0
CCOC(=O)CNC(=O)Nc1nnc(-c2ccc(OCC)cc2)o1	0	0	0	0	0
Cc1cccnc1NC(=O)CSc1nnc(Cc2ccccc2)o1	0	-	-	-	-
Nc1ccccc1-c1nnc(-c2ccc(-c3ccccc3)cc2)o1	-	0	0	0	0
O=c1cc(-c2ccccc2)nc2nc(-c3ccccc3)[nH]n12	0	59	0	0	0
CCOC(=O)c1sc2nc(CC(=O)OC)nc(N3CCN(c4ccc(OC)cc4)CC3)c2c1C	0	96	0	89	0
CCCc1[nH]nc2c1C(Cc1ccccc1)C(C#N)=C(N)O2 (stereo unspecified)	0	0	0	67.9	0
COCCCNC(=O)CCn1c(=O)c2ccccc2n(CC(=O)Nc2c(C)cccc2C)c1=O	0	0	0	0	0
Cc1cccc2sc(NC(=O)CNS(=O)(=O)c3ccc(Br)s3)nc12	0	0	0	65.4	0
COc1ccc(NC(=O)N(Cc2ccc(C)cc2)Cc2cccnc2)c(OC)c1	0	90	0	97	0
CCOC1(OCC)N=C(N)C2(C#N)C(c3ccc(NC(C)=O)cc3)C12C#N (stereo unspecified)	0	87.7	0	0	0

Screening data deposited in PubChem BioAssay by several laboratories.
